# Experimental data from paper PMC10812921, “Transcriptional Coactivator BOB1 (OBF1, OCA-B) Modulates the Specificity of DNA Recognition by the POU-Domain Factors OCT1 and OCT2 in a Monomeric Configuration”.
# Target: POU1 (OCT1 POU domain);BOB1 (OBF1, OCA-B) (human;human, UniProt P14859;Q16633 260-458;1-256, |)
# Experiment: EMSA-SELEX-seq; with BOB1 (ternary complex band); 20 mM Tris-HCl pH 7.6, 140 mM NaCl, 10% glycerol, 0.5 mM EDTA, 0.05% Triton X-100, 0.1 mg/mL BSA, 0.1 mg/mL poly(dI-dC), 5 mM DTT, room temperature, 20 min; high values mean tight binding
# Settings: protein: recombinant;recombinant; copies: 1;1; dsDNA, one strand shown
# Procedure, shortened: (§1)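 After expression in E. coli BL21, tagged POU-domain proteins were purified under denaturing conditions and then renatured. Each binding reaction held 30 ng protein and 300 ng of a PCR-amplified double-stranded random 35-nt library in 20 μL Tris–HCl pH 7.6 binding buffer, with or without 28 ng coactivator protein, for 20 min at RT. Bands holding complexes were cut from native 6% PAGE, eluted and PCR-amplified across four rounds, and the output was Illumina-sequenced. The value given for binding preference is the share, in percent, of sequenced 8-mers fitting a motif pattern.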
row,Sequence,binding signal
1,AACCTAAA,0.0242 % of ANNNNAAN 8-mers
2,AAACAAAT,0.761 % of ANNNNAAN 8-mers
3,AGTCGAAT,0.0468 % of ANNNNAAN 8-mers
4,ATCATAAA,0.0425 % of ANNNNAAN 8-mers
5,AGGCTAAT,0.0675 % of ANNNNAAN 8-mers
6,AGCCGAAA,0.0238 % of ANNNNAAN 8-mers
7,ACATCAAA,0.0363 % of ANNNNAAN 8-mers
8,AACGCAAA,0.266 % of ANNNNAAN 8-mers
9,AGTGGAAC,0.0281 % of ANNNNAAN 8-mers
10,ACTCGAAC,0.0113 % of ANNNNAAN 8-mers
11,ACGGGAAT,0.0574 % of ANNNNAAN 8-mers
12,ACGACAAG,0.0215 % of ANNNNAAN 8-mers
13,AGTTAAAT,0.217 % of ANNNNAAN 8-mers
14,AGCTTAAC,0.0195 % of ANNNNAAN 8-mers
15,ACGTGAAC,0.0215 % of ANNNNAAN 8-mers
16,ACTAGAAT,0.0589 % of ANNNNAAN 8-mers
17,AAAATAAT,0.153 % of ANNNNAAN 8-mers
18,AGTAGAAG,0.0336 % of ANNNNAAN 8-mers
19,AACGTAAG,0.0336 % of ANNNNAAN 8-mers
20,ATACGAAT,0.0687 % of ANNNNAAN 8-mers

# Target: T1, POU2 (OCT2 POU domain);BOB1 (OBF1, OCA-B) (human;human, UniProt P09086;Q16633 175-386;1-256, |)
# T1 sequence 1: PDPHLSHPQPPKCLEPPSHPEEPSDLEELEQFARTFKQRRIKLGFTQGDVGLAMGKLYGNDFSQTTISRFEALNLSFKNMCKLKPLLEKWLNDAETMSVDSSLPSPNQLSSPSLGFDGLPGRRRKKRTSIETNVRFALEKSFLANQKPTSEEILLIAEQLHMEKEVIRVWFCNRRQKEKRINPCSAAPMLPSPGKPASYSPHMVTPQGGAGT
# T1 sequence 2: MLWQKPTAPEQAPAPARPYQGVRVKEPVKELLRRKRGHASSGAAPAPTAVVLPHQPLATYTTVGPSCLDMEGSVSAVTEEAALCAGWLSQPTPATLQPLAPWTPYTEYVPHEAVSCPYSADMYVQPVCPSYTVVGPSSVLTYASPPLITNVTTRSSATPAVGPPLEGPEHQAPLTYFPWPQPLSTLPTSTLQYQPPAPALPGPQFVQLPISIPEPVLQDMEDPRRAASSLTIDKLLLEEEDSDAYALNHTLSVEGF
# Experiment: as above
# Settings: protein: recombinant;recombinant; copies: 1;1; dsDNA, one strand shown
# Procedure, shortened: as §1
row,Sequence,binding signal
1,AGCGCAAT,0.0297 % of ANNNNAAN 8-mers
2,ATGACAAA,0.0479 % of ANNNNAAN 8-mers
3,ATTTAAAA,0.137 % of ANNNNAAN 8-mers
4,ATGCGAAG,0.057 % of ANNNNAAN 8-mers
5,ACGATAAG,0.0314 % of ANNNNAAN 8-mers
6,ACCAGAAT,0.0363 % of ANNNNAAN 8-mers
7,ATCTCAAT,0.0768 % of ANNNNAAN 8-mers
8,ATTTCAAG,0.0561 % of ANNNNAAN 8-mers
9,ATGCGAAA,0.0743 % of ANNNNAAN 8-mers
10,ATCCGAAG,0.0338 % of ANNNNAAN 8-mers
11,ATTAAAAC,0.0718 % of ANNNNAAN 8-mers
12,ACCGTAAA,0.0173 % of ANNNNAAN 8-mers
13,ACTTAAAA,0.052 % of ANNNNAAN 8-mers
14,AGTATAAC,0.0248 % of ANNNNAAN 8-mers
15,AACAGAAG,0.0297 % of ANNNNAAN 8-mers
16,ACACCAAT,0.019 % of ANNNNAAN 8-mers
17,ATCTTAAT,0.135 % of ANNNNAAN 8-mers
18,ATACAAAT,0.498 % of ANNNNAAN 8-mers
19,ATGTCAAC,0.0215 % of ANNNNAAN 8-mers
20,AACCTAAA,0.0264 % of ANNNNAAN 8-mers

row,Sequence,binding signal
1,AAACAAAT,0.669 % of ANNNNAAN 8-mers
2,AGTCGAAT,0.0611 % of ANNNNAAN 8-mers
3,ATCATAAA,0.0586 % of ANNNNAAN 8-mers
4,AGGCTAAT,0.0908 % of ANNNNAAN 8-mers
5,AGCCGAAA,0.0198 % of ANNNNAAN 8-mers
6,ACATCAAA,0.0239 % of ANNNNAAN 8-mers
7,AACGCAAA,0.229 % of ANNNNAAN 8-mers
8,AGTGGAAC,0.0314 % of ANNNNAAN 8-mers
9,ACTCGAAC,0.0198 % of ANNNNAAN 8-mers
10,ACGGGAAT,0.0759 % of ANNNNAAN 8-mers
11,ACGACAAG,0.0231 % of ANNNNAAN 8-mers
12,AGTTAAAT,0.127 % of ANNNNAAN 8-mers
13,AGCTTAAC,0.0165 % of ANNNNAAN 8-mers
14,ACGTGAAC,0.0206 % of ANNNNAAN 8-mers
15,ACTAGAAT,0.0438 % of ANNNNAAN 8-mers
16,AAAATAAT,0.155 % of ANNNNAAN 8-mers
17,AGTAGAAG,0.0297 % of ANNNNAAN 8-mers
18,AACGTAAG,0.0305 % of ANNNNAAN 8-mers
19,ATACGAAT,0.0759 % of ANNNNAAN 8-mers
